Test results taken from PubChem BioAssay (EPA / NIEHS).
Where “and” joins values, the source holds several entries; their conditions need not be identical. Identical values can stand only once. Results filed as inconclusive are left out. The source holds several records for some structures; these can differ, active in one and inactive in another. Calls of active or inactive are those of the source. How the source made its calls: active means hit-call score of the fitted dose curve at least 0.9, where 1 is the maximum; inconclusive means response in the unintended direction; inactive means score below 0.9.

Experiments:
[1] = target: Luciferin 4-monooxygenase (Photinus pyralis) (UniProt P08659); test: CCTE_Simmons_QuantiLum_inhib_2: CCTE's Firefly Luciferase Inhibition Assay, Simmons Lab (AID 2283767);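 on AC50: potency for inhibitors that lower luciferase luminescence relative to DMSO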
Chain of Luciferin 4-monooxygenase (Photinus pyralis) (P08659 whole entry, looked up): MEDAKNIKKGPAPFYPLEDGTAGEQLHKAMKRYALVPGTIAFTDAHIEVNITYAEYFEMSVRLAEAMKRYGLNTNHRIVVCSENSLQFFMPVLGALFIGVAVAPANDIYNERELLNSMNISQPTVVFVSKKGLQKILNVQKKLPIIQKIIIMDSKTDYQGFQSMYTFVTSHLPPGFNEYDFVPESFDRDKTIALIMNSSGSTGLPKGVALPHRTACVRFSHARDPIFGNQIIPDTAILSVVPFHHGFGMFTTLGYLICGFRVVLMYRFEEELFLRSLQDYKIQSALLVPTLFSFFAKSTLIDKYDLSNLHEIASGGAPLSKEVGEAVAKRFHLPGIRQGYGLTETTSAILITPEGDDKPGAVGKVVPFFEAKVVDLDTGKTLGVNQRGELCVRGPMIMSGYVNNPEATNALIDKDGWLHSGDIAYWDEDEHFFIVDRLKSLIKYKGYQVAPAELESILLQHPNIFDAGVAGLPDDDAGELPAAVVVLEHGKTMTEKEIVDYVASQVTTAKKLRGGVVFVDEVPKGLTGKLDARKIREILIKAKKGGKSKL
Summary of the method: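 Eight test concentrations, 5 nM up to 87.5 uM final, preincubated 30min at 37C in the dark with purified luciferase (0.5% DMSO final). Detection reagent (150uM D-luciferin, 147uM dATP, 75uM CoA, pH 7.8) injected per well before kinetic luminescence read; three replicates.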

[2] = tested on: zebrafish Estrogen Receptor (ESR2B), gene 317733; test: ATG_zfER2b_XSP1: Attagene TRANS-FACTORIAL Multi-Species (XSP1) HepG2 Assay for zebrafish Estrogen Receptor (ESR2B) (AID 2283773)
Summary of the method: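 Multiplexed TRANS format in transfected HepG2 liver cells, chimeric NR-Gal4 from zebrafish ESR2B. 24 h dosing; medium contains 3 nM 6-alpha-fluorotestosterone. mRNA induction by RT-PCR/CE, positive direction vs DMSO.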

[3] = ACEA_AR_agonist_AUC_viability: ACEA Biosciences xCELLigence Real-Time Cell Analysis on Androgen Receptor Agonism for Viability (AID 2283775);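 on AC50: viability read 80 hours after compound addition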
Summary of the method: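 22Rv1 cells; impedance growth kinetics; 8-pt 1:4 dilutions from 100 uM top final, ≤0.5% DMSO; n = 2; 80 h read; AUC viability, loss-of-signal vs DMSO.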

[4] = target: chicken Estrogen Receptor (ESR1), ESR1 (gene 396099) (UniProt P06212); test: ATG_chERa_XSP1: Attagene TRANS-FACTORIAL Multi-Species (XSP1) HepG2 Assay for chicken Estrogen Receptor (ESR1) (AID 2283779)
Chain of chicken Estrogen Receptor (ESR1), ESR1 (gene 396099) (P06212 whole entry, looked up, the tested form may be a part): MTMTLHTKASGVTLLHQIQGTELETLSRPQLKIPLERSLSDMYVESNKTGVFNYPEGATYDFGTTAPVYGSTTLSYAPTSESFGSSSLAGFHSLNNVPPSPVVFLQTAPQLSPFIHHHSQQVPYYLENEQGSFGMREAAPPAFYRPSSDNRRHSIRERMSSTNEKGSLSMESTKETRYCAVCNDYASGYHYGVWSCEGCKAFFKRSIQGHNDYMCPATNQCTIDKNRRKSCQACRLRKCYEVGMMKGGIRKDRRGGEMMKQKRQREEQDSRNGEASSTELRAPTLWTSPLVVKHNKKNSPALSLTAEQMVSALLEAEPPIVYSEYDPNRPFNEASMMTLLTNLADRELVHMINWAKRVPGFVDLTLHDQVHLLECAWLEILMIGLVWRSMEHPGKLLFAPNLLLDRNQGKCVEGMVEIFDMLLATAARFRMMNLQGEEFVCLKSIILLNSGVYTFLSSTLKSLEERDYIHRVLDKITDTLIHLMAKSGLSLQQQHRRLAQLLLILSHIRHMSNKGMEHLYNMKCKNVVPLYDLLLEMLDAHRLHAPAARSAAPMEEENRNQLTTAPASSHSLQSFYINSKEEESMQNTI
Summary of the method: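 Read-out: fluorescent reporter mRNA fragments resolved by capillary electrophoresis after RT-PCR and HpaI digestion. Transfected HepG2 cells carried chimeric NR-Gal4 constructs, were dosed 24 h with 3 nM 6-alpha-fluorotestosterone added, and activity was fitted upward relative to DMSO.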

[5] = target: Estrogen receptor (Homo sapiens) (UniProt P03372); test: ATG_hERa_XSP1: Attagene TRANS-FACTORIAL Multi-Species (XSP1) HepG2 Assay for human Estrogen Receptor (ESR1) (AID 2283780)
Chain of Estrogen receptor (Homo sapiens) (P03372 whole entry, looked up, the tested form may be a part): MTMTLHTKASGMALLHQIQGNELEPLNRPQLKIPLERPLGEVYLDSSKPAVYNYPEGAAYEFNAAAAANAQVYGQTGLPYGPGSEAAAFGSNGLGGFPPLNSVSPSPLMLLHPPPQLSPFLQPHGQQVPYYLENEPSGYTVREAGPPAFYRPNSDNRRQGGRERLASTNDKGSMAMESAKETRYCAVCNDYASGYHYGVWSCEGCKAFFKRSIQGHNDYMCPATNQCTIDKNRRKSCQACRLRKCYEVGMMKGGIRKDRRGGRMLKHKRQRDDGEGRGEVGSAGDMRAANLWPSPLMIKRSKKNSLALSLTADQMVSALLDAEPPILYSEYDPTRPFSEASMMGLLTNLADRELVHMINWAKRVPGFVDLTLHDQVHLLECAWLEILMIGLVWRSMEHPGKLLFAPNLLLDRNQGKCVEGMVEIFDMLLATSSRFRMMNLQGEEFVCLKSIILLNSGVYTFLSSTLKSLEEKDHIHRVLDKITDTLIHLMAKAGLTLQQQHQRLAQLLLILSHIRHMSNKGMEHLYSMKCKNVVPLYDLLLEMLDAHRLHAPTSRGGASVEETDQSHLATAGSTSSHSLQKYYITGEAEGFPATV
Summary of the method: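 Reporter transcripts from multiplexed GAL4-UAS units driven by NR-Gal4 chimeras in transiently transfected HepG2 were measured by RT-PCR with capillary electrophoresis 24 h post-dose, with 3 nM 6-alpha-fluorotestosterone present; gain-of-signal relative to DMSO.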

[6] = ACEA_AR_antagonist_AUC_viability: ACEA Biosciences xCELLigence Real-Time Cell Analysis on Androgen Receptor Antagonism for Viability (AID 2283776);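 further: 22Rv1 human prostate cancer cells growing on impedance electrode plates; area under impedance growth curve at 80 h after dosing as viability; hits lower the growth signal relative to DMSO meaning cytotoxicity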
Summary of the method: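 Viability endpoint from label-free cell-index monitoring: 22Rv1 cultures treated with an eight-point 1:4 dilution series starting at 100 uM final, AUC at 80 h fitted against DMSO.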

[7] = tested on: zebrafish Androgen Receptor (AR), gene 100005148; test: ATG_zfAR_XSP1: Attagene TRANS-FACTORIAL Multi-Species (XSP1) HepG2 Assay for zebrafish Androgen Receptor (AR) (AID 2283771)
Summary of the method: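 Gain-of-signal versus DMSO was measured as reporter transcripts quantified by RT-PCR, fluorescent labelling and capillary electrophoresis after 24 h chemical exposure. The cells were HepG2 expressing a chimeric zebrafish AR-GAL4, co-stimulated with 3 nM 6-alpha-fluorotestosterone.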

[8] = target: zebrafish Estrogen Receptor (ESR1), esr1 (gene 259252) (UniProt P57717); test: ATG_zfER1_XSP1: Attagene TRANS-FACTORIAL Multi-Species (XSP1) HepG2 Assay for zebrafish Estrogen Receptor (ESR1) (AID 2283772)
Chain of zebrafish Estrogen Receptor (ESR1), esr1 (gene 259252) (P57717 whole entry, looked up, the tested form may be a part): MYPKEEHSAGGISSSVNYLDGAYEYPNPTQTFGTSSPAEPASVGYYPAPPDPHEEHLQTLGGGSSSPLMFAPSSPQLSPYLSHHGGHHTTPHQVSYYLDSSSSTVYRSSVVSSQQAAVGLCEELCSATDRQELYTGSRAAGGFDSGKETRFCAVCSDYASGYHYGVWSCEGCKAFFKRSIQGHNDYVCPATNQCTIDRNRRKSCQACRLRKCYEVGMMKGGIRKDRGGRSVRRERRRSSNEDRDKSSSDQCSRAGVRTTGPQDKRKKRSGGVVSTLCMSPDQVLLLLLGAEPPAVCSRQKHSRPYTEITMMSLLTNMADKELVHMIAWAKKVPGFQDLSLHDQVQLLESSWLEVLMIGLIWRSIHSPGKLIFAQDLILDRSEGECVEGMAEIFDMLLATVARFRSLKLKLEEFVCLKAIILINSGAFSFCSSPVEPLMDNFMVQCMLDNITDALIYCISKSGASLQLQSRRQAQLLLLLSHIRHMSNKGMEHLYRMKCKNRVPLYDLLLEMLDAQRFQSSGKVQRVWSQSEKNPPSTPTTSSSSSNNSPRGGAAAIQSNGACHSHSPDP
Summary of the method: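 Exogenous chimeric receptor-GAL4 activity is measured in transiently transfected human HepG2 liver cells after 24 h compound exposure. Reporter transcripts are detected by RT-PCR and fluorescent capillary electrophoresis, analysed for signal gain relative to DMSO.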

[9] = tested on: frog Estrogen Receptor (ESR2), gene 100174814; test: ATG_frER2_XSP1: Attagene TRANS-FACTORIAL Multi-Species (XSP1) HepG2 Assay for frog Estrogen Receptor (ESR2) (AID 2283774)
Summary of the method: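 HepG2, transient MRTU transfection (GAL4-UAS reporters, exogenous NR-Gal4 chimeras); 24 h compound exposure; 3 nM 6α-fluorotestosterone co-added; total RNA → RT-PCR → 6-FAM primer extension → HpaI → CE. Positive direction vs DMSO.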

[10] = tested on: frog Estrogen Receptor (ESR1), gene 398734; test: ATG_frER1_XSP1: Attagene TRANS-FACTORIAL Multi-Species (XSP1) HepG2 Assay for frog Estrogen Receptor (ESR1) (AID 2283777)
Summary of the method: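 Transient MRTU transfection, HepG2 (human liver); 24 h dosing, 3 nM 6α-fluorotestosterone co-added; RNA → RT-PCR → 6-FAM labeling → CE; upward activity vs DMSO.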

[11] = tested on: zebrafish Estrogen Receptor (ESR2A), gene 317734; test: ATG_zfER2a_XSP1: Attagene TRANS-FACTORIAL Multi-Species (XSP1) HepG2 Assay for zebrafish Estrogen Receptor (ESR2A) (AID 2283778)
Summary of the method: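 Transient transfection of HepG2 (human liver) with MRTU constructs; chemical dosing for 24 h; medium contained 3 nM 6-alpha-fluorotestosterone to partly stimulate AR. RT-PCR/CE fluorescence of reporter transcripts; positive direction vs DMSO.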

[12] = ArunA_Migration_hNP: ArunA Biomedical's Oris Neuroprogenitor (hNP) Cell Migration Assay (AID 2283754)
Summary of the method: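 Readout is calcein-AM fluorescence (ex494/em517) of cells migrating into the detection zone, relative to DMSO. hNP1 cells (H9-derived) grown on Matrigel behind stoppers 16 h, then stoppers pulled and chemical applied 72 h; cytochalasin D as control.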

[13] = ArunA_Migration_hNC: ArunA Biomedical's Oris Neural Crest (hNC) Cell Migration Assay (AID 2283755)
Summary of the method: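 Calcein-AM fluorescence (ex494 nm/em 517 nm) in the stopper-defined detection zone quantifies migration of hNC cells after 72 h chemical exposure; 60,000 cells/well plated on Matrigel with LIF and bFGF, 16 h pre-incubation. DMSO baseline.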

[14] = ArunA_NOG_NucleusCount: ArunA Biomedical's Neurite Outgrowth (NOG) Assay for Nucleus Count (AID 2283756)
Summary of the method: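 Viable neuron count, from Hoechst nuclei passing size and intensity gates, imaged at 20x on differentiated H9-derived human neurons. Exposure lasted 48 h from seeding; activity was scored relative to DMSO.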

[15] = ArunA_NOG_NeuriteLength: ArunA Biomedical's Neurite Outgrowth (NOG) Assay for Neurite Length (AID 2283757)
Summary of the method: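 Total neurite length per neuron, from traced βIII-tubulin-labelled processes longer than 10 um on viable Hoechst-gated cells, was scored as decrease from DMSO. Cells were hESC (H9)-derived neurons given 48 h chemical exposure immediately after seeding.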

[16] = ArunA_NOG_NeuritesPerNeuron: ArunA Biomedical's Neurite Outgrowth (NOG) Assay for Neurites Per Neuron (AID 2283758)
Summary of the method: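 Differentiated human H9-derived neurons exposed to chemicals for 48 h from seeding, then stained with Hoechst and βIII-tubulin/DyLight 488. Automated imaging counted neurites (processes >10 um) per valid neuron; loss of signal versus DMSO scored.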

Measured: AC50

COP(=O)(OC)O/C(=C\Cl)c1cc(Cl)c(Cl)cc1Cl
active: [2] 73.9 µM
inactive: [1] | [3] | [4] | [5]

COP(=S)(OC)Oc1ccc(Sc2ccc(OP(=S)(OC)OC)cc2)cc1
inactive: [3] | [6]
active: [1] 53.8 µM

CC12CC1(C)C(=O)N(c1cc(Cl)cc(Cl)c1)C2=O (configuration not stated)
active: [2] 60.6 µM | [9] 24.7 µM | [6] 81 µM | [4] 100 µM
inactive: [1] | [7] | [8] | [3] | [10] | [11]

CCC(C)(C)c1ccc(O)c(C(C)(C)CC)c1
active: [6] 47.9 µM
inactive: [1] | [3]

CCOC(=O)Nc1cccc(OC(=O)Nc2ccccc2)c1
active: [1] 29.1 µM
inactive: [3] | [6]

CC(C)(C)CC(C)(C)c1ccc(O)cc1
inactive: [1] | [7] | [11]
active: [2] 1.7 µM | [9] 2.75 µM | [3] 10.4 µM | [6] 8.78 µM | [10] 1.86 µM | [4] 2.21 µM

CCC1(c2ccc(N)cc2)CCC(=O)NC1=O (configuration not stated)
inactive: [1] | [3] | [6]

CC(C)(C)c1cc(O)ccc1O
inactive: [14] | [15] | [16] | [1] | [8] | [10] | [11]
active: [12] 33.7 µM | [13] 35.8 µM | [1] 79.7 µM and 80.7 µM | [2] 20 µM | [9] 22.4 µM | [3] 90.9 µM | [6] 86.2 µM | [4] 8.92 µM | [5] 8.75 µM
